Source: PubChem
Rows were chosen to be rich in hits. Some 2.8% of all compounds tested hit in one or more screens of this group.
Beta2AR agonist = human beta-2 adrenergic receptor agonism by FAP; Am2.2-beta2AR cells, FAP receptor internalization, flow cytometry; response, % (test concentration not listed); P07550; 340,000 tested, 0.43% active;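 active means response above a set limit, near 3 SD of response in nonfluorescent compounds, cut at about 42% in these data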
Target sequence (P07550 whole entry, looked up): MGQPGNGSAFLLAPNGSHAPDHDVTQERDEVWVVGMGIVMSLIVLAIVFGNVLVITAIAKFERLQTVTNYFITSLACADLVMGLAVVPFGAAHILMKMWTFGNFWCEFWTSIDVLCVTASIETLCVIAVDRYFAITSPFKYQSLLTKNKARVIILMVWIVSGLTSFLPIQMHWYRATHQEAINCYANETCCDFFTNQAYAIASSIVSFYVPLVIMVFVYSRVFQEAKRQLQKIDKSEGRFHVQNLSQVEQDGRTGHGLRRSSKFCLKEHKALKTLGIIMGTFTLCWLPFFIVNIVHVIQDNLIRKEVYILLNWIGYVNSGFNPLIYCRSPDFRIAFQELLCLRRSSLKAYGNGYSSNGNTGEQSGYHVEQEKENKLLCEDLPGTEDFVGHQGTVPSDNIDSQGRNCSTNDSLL
HIF-2a block = HIF-2a inhibition; 786-0 RCC cells HIF-2a reporter, luciferase luminescence, overnight; inhibition, % at 18.8 µM; 360,000 tested, 0.72% active;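 active means inhibition of the luminescence signal of 40% or more relative to plate controls, in a single-dose primary screen at 18.75 µM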
CF NFkB inh = cystic fibrosis NF-kB activation inhibition; KKLEB NF-kB-GFP reporter, PAF-induced, GFP fluorescence overnight; inhibition, % at 5 µM; 360,000 tested, 0.86% active;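 active means at least 50% inhibition at 5 µM, scaled per plate between neutral and stimulator controls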;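 further: PAF is a Pseudomonas aeruginosa culture filtrate used as stimulus; plate controls were PAF-stimulated DMSO wells for no effect and unstimulated DMSO wells for full effect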
MITF TRPM1 inh = MITF TRPM1 promoter inhibition in SK-MEL-5 cells | SK-MEL-5 TRPM1 promoter luciferase, 24 h | inhibition, % at 12.5 µM | 330,000 tested, 0.83% active | AID 488899;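 active means mean inhibition across replicates of 60% or more, whatever share of single replicates reaches that level; inconclusive means some that reach 60%, reason not given; inactive means mean inhibition across replicates below 60%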
KKLEB tox = reduces viability of KKLEB cystic fibrosis airway cells; KKLEB CF airway cells viability, ATPlite luminescence, overnight; active compounds read low; cells stimulated with P. aeruginosa culture filtrate; AID 602141; activity change (cytotoxicity), % at 5 µM; 360,000 tested, 0.36% active;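 active means corrected activity change at or below -50% at 5 µM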
Peg3 promoter = Peg3 promoter activity inhibition | HeLa PEG-Prom luciferase reporter, luminescence, overnight | AID 588405 | 360,000 tested, 1.7% active | inhibition, % at 20 µM;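 active means inhibition of at least 50% at 20 µM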
B2AR ag CP1 = human beta-2 adrenergic receptor agonism, cherry pick. Am2.2-beta2AR cells, FAP surface receptor, flow cytometry; active compounds read low. percent response (surface receptor), % at 10 µM. AID 540358. 1,100 tested, 25% active. shares compounds with Beta2AR agonist;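 active means surface receptor percent response at or below 58%, roughly 3 SD from nonfluorescent compounds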
FAP fluor counter = flagged in Am2.2 fluorescence counterscreen for beta-2AR agonists; Am2.2 cells, FAP fluorogen flow cytometry; active compounds read low; shares compounds with Beta2AR agonist; AID 588765; calls only at 10 µM; 1,100 tested, under 10 active;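 active means percent response below a set limit in fluorescence channel 1 and below 50% in channel 8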
* marks the source's active call; other numbers are inactive results.

What do the screens show for `COc1ccc2[nH]c(C)c(CCNCc3cccnc3)c2c1`?
Beta2AR agonist: 8; HIF-2a block: 8; CF NFkB inh: -5; MITF TRPM1 inh: 14; KKLEB tox: -2; Peg3 promoter: 11

How did Brc1ccc2c(c1)C(OC1CN3CCC1CC3)c1ccccc1CS2 (configuration not stated) do in these assays?
Beta2AR agonist: 50*; HIF-2a block: 21; CF NFkB inh: 20; MITF TRPM1 inh: inconclusive; KKLEB tox: -24; Peg3 promoter: 110*; B2AR ag CP1: 77; FAP fluor counter: inactive

Results for COc1cc(C)c(CNCCc2c[nH]c3ccccc23)cc1C ?
Beta2AR agonist: 7; HIF-2a block: 17; CF NFkB inh: 22; MITF TRPM1 inh: 42; KKLEB tox: -9; Peg3 promoter: 95*

Results for Clc1ccc(COC(Cn2ccnc2)c2ccc(Cl)cc2Cl)c(Cl)c1 (configuration not stated) ?
Beta2AR agonist: 4; HIF-2a block: 5; CF NFkB inh: 38; MITF TRPM1 inh: 7; KKLEB tox: 4; Peg3 promoter: 24

How did CCN1/C(=C\C=C\C2=[N+](CC)c3ccccc3C2(C)C)C(C)(C)c2ccccc21 do in these assays?
Beta2AR agonist: -566; HIF-2a block: 74*; CF NFkB inh: -26; MITF TRPM1 inh: 102*; KKLEB tox: -36; Peg3 promoter: 97*

What do the screens show for `CCC(C)N1C(=O)NC(=O)C2(Cc3c(ccc4ccccc34)N(C)C2)C1=O` (configuration not stated)?
Beta2AR agonist: 16; HIF-2a block: 10; CF NFkB inh: -8; MITF TRPM1 inh: 13; KKLEB tox: 10; Peg3 promoter: 24

What do the screens show for `CC1CN(c2ccccn2)C(C)CN1C(=O)C(O)(c1ccccc1)c1ccccc1` (configuration not stated)?
Beta2AR agonist: 30; HIF-2a block: 7; CF NFkB inh: -8; MITF TRPM1 inh: 3; KKLEB tox: -6; Peg3 promoter: 13

What do the screens show for `CCC(=O)Nc1ccc(Cl)c(Cl)c1`?
Beta2AR agonist: -4; HIF-2a block: -24; CF NFkB inh: -13; MITF TRPM1 inh: 3; KKLEB tox: 15; Peg3 promoter: 2

How did COc1c(C)cc(C(=O)C2CCCN(C3CCOCC3)C2)cc1C (configuration not stated) do in these assays?
Beta2AR agonist: 58*; HIF-2a block: 11; CF NFkB inh: -39; MITF TRPM1 inh: 9; KKLEB tox: -1; Peg3 promoter: 10; B2AR ag CP1: 125; FAP fluor counter: inactive

How did COc1cc(O)cc2c1C(=O)OC(C)CCCC(=O)CCC/C=C\2 (configuration not stated) do in these assays?
Beta2AR agonist: 4; HIF-2a block: 10; CF NFkB inh: 22; MITF TRPM1 inh: 2; KKLEB tox: -17; Peg3 promoter: -10

How did C=C1[C@H]2C[C@H]3[C@H]4N5C[C@]6(C)CCC[C@]47[C@H]([C@H]2O)[C@]3(C[C@]5(O)[C@H]67)[C@@H]1O do in these assays?
Beta2AR agonist: 1; HIF-2a block: 14; CF NFkB inh: -5; MITF TRPM1 inh: 7; KKLEB tox: -3; Peg3 promoter: 16

What do the screens show for `COc1ccc(CNCCc2c[nH]c3ccccc23)c(OC)c1C`?
Beta2AR agonist: 21; HIF-2a block: 3; CF NFkB inh: 21; MITF TRPM1 inh: -3; KKLEB tox: -14; Peg3 promoter: 109*

What do the screens show for `COc1ccc(C(=O)C2CCCN(C3CSCCSC3)C2)cc1OC` (configuration not stated)?
Beta2AR agonist: -4; HIF-2a block: 20; CF NFkB inh: -11; MITF TRPM1 inh: -8; KKLEB tox: 21; Peg3 promoter: 21

Results for O=C1NC(=O)N(Cc2ccco2)C(=O)/C1=C/c1ccc(-c2cccc([N+](=O)[O-])c2)o1 ?
Beta2AR agonist: 34; HIF-2a block: 65*; CF NFkB inh: 19; MITF TRPM1 inh: 10; KKLEB tox: -1; Peg3 promoter: 29

How did COC(=O)C1=C(c2ccc(OC)c(OC)c2)C[C@@H]2CC[C@H]1N2C(=O)NC(C)C do in these assays?
Beta2AR agonist: 1; HIF-2a block: 14; CF NFkB inh: 0; MITF TRPM1 inh: -2; KKLEB tox: 12; Peg3 promoter: 5

What do the screens show for `CCCCCCn1c(O)c(C=Nc2c(C)n(C)n(-c3ccccc3)c2=O)c(=O)[nH]c1=O`?
Beta2AR agonist: 48*; HIF-2a block: 19; CF NFkB inh: 7; MITF TRPM1 inh: 4; KKLEB tox: 8; Peg3 promoter: 2; B2AR ag CP1: 48*; FAP fluor counter: inactive

What do the screens show for `O=C1NC(=O)N(c2ccccc2)C(=O)/C1=C/c1ccc(Sc2ccccc2)o1`?
Beta2AR agonist: 0; HIF-2a block: 28; CF NFkB inh: 11; MITF TRPM1 inh: 33; KKLEB tox: -6; Peg3 promoter: 50*

What do the screens show for `COc1ccc(OC)c2c1CCC1NCCOC21` (configuration not stated)?
Beta2AR agonist: 1; HIF-2a block: 10; CF NFkB inh: 19; MITF TRPM1 inh: 6; KKLEB tox: -28; Peg3 promoter: 4; B2AR ag CP1: 110; FAP fluor counter: inactive

Results for CC1C(=O)OC2CCN3CC4OC4(COC(=O)C(C)(O)C1(C)O)C23 (configuration not stated) ?
Beta2AR agonist: -4; HIF-2a block: 4; CF NFkB inh: -4; MITF TRPM1 inh: 7; KKLEB tox: 6; Peg3 promoter: -4

Results for CC(NCc1ccccc1C(F)(F)F)C(O)c1ccccc1 (configuration not stated) ?
Beta2AR agonist: -2; HIF-2a block: -16; CF NFkB inh: 7; MITF TRPM1 inh: -7; KKLEB tox: -7; Peg3 promoter: -2; B2AR ag CP1: 102; FAP fluor counter: inactive

How did CC(=O)OC(C)(C)/C=C/C(=O)[C@](C)(O)[C@H]1[C@H](O)C[C@@]2(C)[C@@H]3CC=C4[C@H](C[C@H](O)C(=O)C4(C)C)[C@]3(C)C(=O)C[C@]12C do in these assays?
Beta2AR agonist: 68*; HIF-2a block: 79*; CF NFkB inh: 84*; MITF TRPM1 inh: 88*; KKLEB tox: -86*; Peg3 promoter: 103*
